Experimental data reported in PMC5540273 (PLoS ONE, 2017).

Experiments:
Settings in all cases: concentration: 1 μM, replicates: in singlicate; n = 1
AKT3 = tested on: AKT3
ALK = tested on: ALK
AMPK-alpha1 = tested on: T1, AMPK-alpha1
T1 construct: gene PRKAA1

AMPK-alpha2 = tested on: T2, AMPK-alpha2
T2 construct: gene PRKAA2

ANKK1 = tested on: ANKK1
ARK5 = tested on: T3, ARK5
T3 construct: gene NUAK1

ASK1 = tested on: T4, ASK1
T4 construct: gene MAP3K5

ASK2 = tested on: T5, ASK2
T5 construct: gene MAP3K6

AURKA = tested on: AURKA
AURKB = tested on: AURKB
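Further: KINOMEscan kinase panel screen.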

Row | Structure (SMILES) | %Inh (AKT3) [%] | %Inh (ALK) [%] | %Inh (AMPK-alpha1) [%] | %Inh (AMPK-alpha2) [%] | %Inh (ANKK1) [%] | %Inh (ARK5) [%] | %Inh (ASK1) [%] | %Inh (ASK2) [%] | %Inh (AURKA) [%] | %Inh (AURKB) [%]
1 | N#Cc1ccc(Oc2ccc(Nc3ncnc4cc[nH]c34)cc2Cl)cc1 | 0 | 0 | 17 | 15 | 28 | 10 | 18 | 0 | 11 | 16
2 | O=C(CCO)NCCn1ccc2ncnc(Nc3ccc(Oc4cccc(C(F)(F)F)c4)c(Cl)c3)c21 | 0 | 0 | 0 | 0 | 0 | 0 | 0 | 0 | 0 | 0
3 | Nc1nc(-c2cccnc2)c(-c2ccnc3ccccc23)s1 [GW684083] | 0 | 22 | 23 | 20 | 5 | 0 | 0 | 10 | 0 | 7
4 | Oc1ccc2ncnc(Nc3ccc(OCc4ccccc4)cc3)c2c1 [GI262866] | 0 | 21 | 4 | 0 | 0 | 15 | 0 | 7 | 0 | 21
5 | Cl.O=S(=O)(c1cccc(F)c1)c1ccc(Nc2ncnc3cc(Br)sc23)cc1Cl [GSK306886] | 0 | 14 | 0 | 0 | 3 | 10 | 8 | 0 | 30 | 0
6 | C[C@H]1CC[C@@H](C(=O)Nc2ccccc2)CN1c1cc(-c2ccc3c(N)n[nH]c3c2)nc(N)n1 [GSK2283293] | 0 | 30 | 0 | 13 | 11 | 1 | 0 | 5 | 0 | 6
7 | CSc1nn2c(=O)cc(N3CCOCC3)nc2n1Cc1cccc(Cl)c1Cl [GSK2347225] | 1 | 30 | 11 | 20 | 19 | 7 | 14 | 0 | 21 | 0
8 | Nc1nc(-c2ccccn2)c(-c2ccnc3ccccc23)s1 [GW548057] | 0 | 17 | 14 | 1 | 20 | 24 | 2 | 0 | 17 | 0
9 | CC(C)N1CCC(n2cnc(-c3ccc(F)cc3)c2-c2ccnc(N)n2)CC1 [SB-223132] | 0 | 12 | 0 | 11 | 0 | 0 | 1 | 0 | 0 | 0
10 | CN1c2ccc(-c3ccc(C(=O)NCCO)cc3)cc2-c2[nH]ncc2S1(=O)=O | 12 | 44 | 16 | 0 | 0 | 0 | 34 | 3 | 0 | 37
11 | O=C(NCCCN1CCCC1=O)c1cnc(NCc2cc(Cl)ccc2Cl)nc1NC1CCNCC1 | 0 | 21 | 18 | 17 | 0 | 0 | 0 | 0 | 0 | 0
12 | CS(=O)(=O)CCNCc1ccc(-c2ccc3ncnc(Nc4ccc(OCc5ccccc5)c(Cl)c4)c3c2)o1.Cl [GW574783] | 27 | 18 | 9 | 24 | 0 | 18 | 0 | 0 | 0 | 4
13 | C[C@@H]1CCN(C(=O)CO)C[C@@H]1N(C)c1ncnc2[nH]ccc12 | 7 | 15 | 5 | 0 | 0 | 0 | 0 | 0 | 0 | 0
14 | CCc1nc(-c2cccc(C)c2)c(-c2ccnc(NC(=O)c3ccccc3)c2)s1 | 0 | 27 | 16 | 1 | 0 | 0 | 9 | 0 | 17 | 6
15 | Nc1nc(-c2ccc3c(N)n[nH]c3c2)cc(N2CCCCC2)n1 [GSK2228768] | 0 | 14 | 0 | 0 | 3 | 0 | 0 | 9 | 0 | 14
16 | Cl.Fc1ccccc1COc1ccc(Nc2ncnc3ccc(-c4nnc(C(F)(F)F)o4)cc23)cc1Cl [GW424170] | 0 | 0 | 0 | 0 | 0 | 0 | 0 | 0 | 13 | 0
17 | Fc1cccc(COc2ccc(Nc3ncnc4sc(-c5ccc[nH]5)cc34)cc2Cl)c1 [GW707818] | 0 | 0 | 10 | 36 | 12 | 6 | 21 | 0 | 6 | 0
18 | Cn1cc(-c2ccc3c(c2)CCN3C(=O)Cc2cccc(C(F)(F)F)c2)c2c(N)ncnc21 [GSK2606414] | 53 | 1 | 0 | 13 | 16 | 13 | 0 | 10 | 30 | 32
